# Laboratory results as given in PubChem BioAssay AID1578 (Sanford-Burnham Center for Chemical Genomics, 2009).
# About 3,000 (1%) of roughly 290,000 compounds were called active. Cut-off read from the data, not from the text of the source: active = inhibition mostly above about 36% (no sharp cut-off); inactive = mostly below about 34%. Many of the other results were omitted from the sample, so actives are more common in it than they were.
# Assay: NOD1 signaling inhibitors, primary screen, cell-based, luminescence, uHTS (AID 1578);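 note: HEK-293T reporter cells stimulated with the NOD1 agonist gamma-tri-DAP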
# Settings: NOD1-driven NF-kB luciferase reporter cells, at 4 µM, hits give high values
row,Compound,inhibition
1,Cc1ccc(Nc2ccccc2N)cc1,59.7% (active)
2,CCOC(=O)C1C(=O)NC(c2ccccc2)=NC1c1cccc(Br)c1 (stereo not given),-36.5% (inactive)
3,COC(=O)c1ccccc1NC(=O)CSc1n[nH]c(-c2ccco2)n1,-8.4% (inactive)
4,O=C(Nc1ccccc1)c1cc2ccc3ccccc3c2s1,-10.5% (inactive)
5,O=C(O)COc1ccc(Br)cc1C(c1c(C(=O)O)[nH]c2ccccc12)c1c(C(=O)O)[nH]c2ccccc12,-18.7% (inactive)
6,CCCCCCCC(O)CC(CC1CCCCC1)C(=O)NN (stereo not given),-15% (inactive)
7,CCOCCCNC(=O)NC(=O)CN1CCN(S(=O)(=O)c2ccc3c(c2)OCCO3)CC1,-47% (inactive)
8,CCOc1ccc(/C=N/N2C(=O)C(CC(=O)Nc3ccc(F)cc3F)SC2=NC)cc1OC (stereo not given),-23% (inactive)
9,CCOC(=O)c1c(O)c(O)c(C(=O)OCC)n1-c1ccccc1,-8.7% (inactive)
10,COC(=O)c1ccc(NC(=O)c2ccccc2NS(C)(=O)=O)cc1,-12% (inactive)
11,COc1cccc(C(=O)Nc2ccc3c(c2)CCCN3C(=O)c2cccs2)c1OC,56.1% (active)
12,CCOC(=O)/C(=N/Nc1ccc(OC)cc1)N1CCCc2ccccc21,-9.8% (inactive)
13,Cc1ccc(N2C(=O)c3n[nH]c(C)c3C2c2cccnc2)cc1 (stereo not given),-28.2% (inactive)
14,c1ccc2oc(C3=NNC(=NC4CC4)SC3)cc2c1,86.6% (active)
15,COc1ccc(-c2cc3nc(C)cc(N)n3n2)cc1,-3.5% (inactive)
16,Cc1ccc(NC(=O)Nc2nnc(CSCCOc3ccc(Cl)cc3)s2)cc1,-1.1% (inactive)
17,Cc1cc(C(C)(C)C)ccc1OCCCCN1CCCC1,-74.5% (inactive)
18,Cc1ccc(N=Nc2[nH]c3ccccc3c2O)cc1,-16% (inactive)
19,COc1ccc(N=CC2=C(O)c3ccccc3C2=O)c(OC)c1,72% (active)
20,Cc1ccc2c(c1)N(C(=O)CCC(=O)NCc1cccnc1)CC(C)O2 (stereo not given),-33% (inactive)
21,CCCCCCCCSc1nnc(/N=C/N(C)C)s1,-11.4% (inactive)
22,Cc1ccc2occ(/C=N/NC(=O)c3ccccc3O)c(=O)c2c1,-14.7% (inactive)
23,OCCN1CCN(Cc2cc(Cl)c3cccnc3c2O)CC1,26.4% (inactive)
24,O=C(Nc1nc2c(F)cc(F)cc2s1)c1ccco1,-3.5% (inactive)
25,O=C(O)c1ccc(COc2ccc3c(c2)CCC3)cc1,-2.9% (inactive)
26,CSc1ccc(/C=C2\CCn3c2nc2cc(C(=O)O)ccc2c3=O)cc1,-1.6% (inactive)
27,COc1ccc(CN2CCN(Cc3c[nH]c4ccccc34)CC2CCO)cc1C (stereo not given),-1.8% (inactive)

row,Compound,inhibition
1,O=C(Nc1ncn[nH]1)c1ccccc1O,1.8% (inactive)
2,CC1CCc2cc(F)ccc2N1C(=O)CSc1nnc2c(n1)[nH]c1ccc(F)cc12 (stereo not given),25.7% (inactive)
3,COc1cc(C2NC(=O)NC(C)=C2C(C)=O)cc(OC)c1OC (stereo not given),54.9% (active)
4,Oc1ccccc1CNc1ccc2c(c1)OCCO2,-47.1% (inactive)
5,CCOc1ccc(CNC(=O)CCCC(=O)n2ncc3cc(C)ccc32)cc1,-10.4% (inactive)
6,CC(C)NC(=O)c1ccc(COc2ccc(C(C)(C)C)cc2)o1,29.6% (active)
7,O=C(CSCc1cnn(-c2ccccc2)c1-n1cccc1)NCc1ccccn1,-18.4% (inactive)
8,CC(=O)c1c(C)n(-c2ccc(C)cc2)c2ccc(O)cc12,33.3% (inactive)
9,O=C(O)c1ccc2nc(-c3ccccc3)sc2c1,26.5% (inactive)
10,COc1ccc(CCNC(=O)CN(c2ccc(OC)c(OC)c2)S(=O)(=O)c2ccc(C)cc2)cc1,32.6% (inactive)
11,CCN(CC)C(=S)SCC(=O)Nc1nc(-c2ccccc2)c(-c2ccccc2)o1,72.2% (active)
12,CCc1ccc(-c2nn(-c3ccccc3)cc2C2SCC(=O)N2Cc2ccco2)cc1 (stereo not given),11.4% (inactive)
13,CC(C)(C)n1cnc2cc(NS(=O)(=O)c3ccc(Br)cc3)ccc21,7.7% (inactive)
14,CCOC(=O)N1CCC(NC(=O)c2ccc3c(c2)N=C(CC)c2ccccc2S3)CC1,20.2% (inactive)
15,Cc1ccsc1/C=N/Nc1cccc(C(=O)O)c1,84% (active)
16,Fc1ccc(-c2ccc(/C=N\n3cnnc3)o2)cc1Cl,1.3% (inactive)
17,CCOC(=O)c1[nH]ncc1CN1CCCC(C(=O)c2cc(Cl)ccc2OC)C1 (stereo not given),16.4% (inactive)
18,O=C(N/N=C/c1cccs1)c1cc(-c2ccncc2)nc2ccccc12,4.8% (inactive)
19,Cc1cccc(NC(=O)CSc2nccn2Cc2ccco2)c1C,-19.3% (inactive)
20,CSc1ccccc1-c1n[nH]c(=S)o1,-15% (inactive)
21,COc1ccc(CN2CCN(c3cccc(C)c3C)CC2)cc1OC,21.4% (inactive)
22,Cc1ccc2cc(C#N)c(NCCNC(=S)NCCCN(C)C)nc2c1C,-23.4% (inactive)
23,C=CCN=C1NN=C(c2ccc3c(c2)OCCO3)CS1,67.8% (active)
24,O=c1ccc(Cc2ccc(Cl)cc2)n[nH]1,-29.8% (inactive)
25,N#Cc1cnc(SCC(=O)NNC(=O)COc2cccc3ccccc23)nc1N,-19.9% (inactive)
26,O=[N+]([O-])c1cccc(CN2CCCCCC2)c1,82.1% (active)
27,CCc1nnc(NC(=O)c2ccc(S(=O)(=O)N3CCc4ccccc4C3)cc2)s1,-1.9% (inactive)

row,Compound,inhibition
1,CC(=O)c1c(C)[nH]c(C(=O)Nc2nc(-c3ccc(Cl)cc3)cs2)c1C,66.1% (inactive)
2,O=C(NCCCCc1ccccc1)Nc1cccc(F)c1,-18.4% (inactive)
3,O=C(N/N=C/c1ccc(OC(=O)c2ccccc2Cl)cc1)c1ccccn1,-55.2% (inactive)
4,COc1cc(NC(=O)Cn2ncc(Cl)c(Cl)c2=O)c(C)cc1[N+](=O)[O-],91.3% (active)
5,Cc1ccc(C(=O)NC2CCc3ccccc3C2=O)cc1 (stereo not given),-47.4% (inactive)
6,CN(C)S(=O)(=O)c1ccc(-c2csc(N/N=C/c3ccc(O)cc3)n2)cc1,12.3% (inactive)
7,COc1ccc(-n2c(Cc3cccn3C)nnc2SCC(=O)Nc2cccc(C)c2C)cc1,33.3% (inactive)
8,COC(=O)c1ccc2nc(C)c(C)nc2c1,-2.5% (inactive)
9,Cc1cc(C2=NNC(=NCCc3ccccc3)SC2)c(C)n1CC1CCCO1 (stereo not given),-23% (inactive)
10,CN(C(=O)COC(=O)c1cc(S(=O)(=O)N2CCCCC2)ccc1N1CCOCC1)C1CCS(=O)(=O)C1 (stereo not given),-0.1% (inactive)
11,COc1ccc(CNC(=O)C(c2ccco2)N(Cc2cccs2)C(=O)Cc2cccs2)cc1 (stereo not given),2% (inactive)
12,CCCCCCCCCC[n+]1cccc2c3ccccc3ccc21,64.2% (active)
13,Oc1ccc(-c2cn3ccccc3n2)cc1,-2% (inactive)
14,COc1cccc(CN2CCNC(=O)C2CC(=O)N(C)C2CCCCC2)c1 (stereo not given),-1.2% (inactive)
15,CCCCN(C)Cc1c(C)[nH]c2c(Cl)cccc2c1=O,-15% (inactive)
16,Nn1c(Cc2ccccc2)n[nH]c1=S,-24.7% (inactive)
17,O=C(c1cccc(S(=O)(=O)N2CCc3ccccc3C2)c1)N1CCN(c2ccc(O)cc2)CC1,-37.3% (inactive)
18,NS(=O)(=O)c1ccc(NC(=S)Nc2ccn(Cc3cccc4ccccc34)n2)cc1,56.6% (active)
19,O=C(CN1CCCC1=O)NC1(C(F)(F)F)NC(=O)N(Cc2ccccc2)C1=O (stereo not given),-22.8% (inactive)
20,O=S(=O)(c1ccc(Cl)cc1)N1CCC2(CC1)CO2,-17.5% (inactive)
21,Cc1ccc(C2N(c3cccc(Cl)c3)C(=O)N3CCCN23)cc1 (stereo not given),4.2% (inactive)
22,Cc1ccccc1NS(=O)(=O)c1ccc(OCC(=O)NCc2ccco2)cc1,-20.7% (inactive)
23,CCOC(=O)C1=C(Cc2ccc(OC)cc2)C(=O)c2ccccc2C1=O,3.6% (inactive)
24,Cc1cccc(NC(=S)NNc2ncc(C(F)(F)F)cc2Cl)c1,34.9% (inactive)
25,NS(=O)(=O)c1ccc(CNC(=O)CSc2ccccc2)cc1,-19.9% (inactive)
26,CC12CCC(=O)N1C(C(=O)Nc1nnc(SCc3ccccc3F)s1)CS2 (stereo not given),-32.1% (inactive)
27,CCn1c(=O)c(C(=O)Nc2ccccc2S(N)(=O)=O)c(O)c2ccccc21,-15.7% (inactive)

row,Compound,inhibition
1,CN(C)C=NC(=O)c1cc(C(=O)c2ccc(Cl)cc2Cl)c[nH]1,59.7% (active)
2,COc1ccccc1Nc1ncnc2sccc12,-5.2% (inactive)
3,COc1cc(-c2cc(-c3ccccc3)nc(SCC(=O)O)c2C#N)cc(OC)c1OC,-3.4% (inactive)
4,Cc1nc([N+](=O)[O-])c(Br)n1CC(=O)c1ccc(Br)cc1,44.8% (inactive)
5,CCOc1cc(/C=C(/NC(C)=O)C(=O)O)cc(Cl)c1OCc1cccc(Br)c1,-9.8% (inactive)
6,Cc1cnnn1-c1ccc(C(=O)CCl)cc1,19.4% (inactive)
7,COc1ccc(/C=N/NC(=O)CCOc2ccccc2C)cc1OC,62.5% (active)
8,O=C1NC(=S)S/C1=C\c1ccc(SCc2ccco2)o1,-10.8% (inactive)
9,Cc1cc(=O)n2[nH]c(C)c(-c3ccccc3)c2n1,-4.2% (inactive)
10,Cc1c(C(=O)Nc2ccccc2)sc2nc(-c3ccccc3)cn12,-15.4% (inactive)
11,COC(=O)C1=C(C)Nc2c(c(=O)n(C)c(=O)n2C)C1c1ccncc1 (stereo not given),68.6% (active)
12,Nc1cc(=O)[nH]n1C1CCN(c2ccccc2)CC1,-4% (inactive)
13,Brc1ccccc1-n1nnc(-c2nccs2)n1,-44.7% (inactive)
14,O=[N+]([O-])c1ccc(CN2CCCCCC2)cc1,-21% (inactive)
15,CC(=O)Nc1cn(-c2ccccc2)nc1-c1ccccc1,-27.2% (inactive)
16,Cc1ccc2c(c1)C(=O)c1c(C(=O)O)cccc1-2,-14.6% (inactive)
17,CCS(=O)(=O)N1CCN(c2ncnc3sc(C)c(C)c23)CC1,-20% (inactive)
18,COc1ccc([N+](=O)[O-])c(S(=O)(=O)c2ccccc2)n1,61.7% (active)
19,O=S(=O)(c1ccccc1)c1ncc(C(F)(F)F)cc1Cl,50.2% (active)
20,CCOc1ccc(C(=O)NCCC(=O)N2CCC3(CC2)NCCc2[nH]cnc23)cc1,-23.8% (inactive)
21,O=C(Nc1ccc2c(c1)OCO2)Nc1ccc2c(c1)OCO2,-34.2% (inactive)
22,COc1cccc(CC(=O)N2CCC(CCC(=O)Nc3cccc(OC)c3)CC2)c1,-3.8% (inactive)
23,O=C(NCc1ccc(F)cc1)C(=O)Nc1nc(C23CC4CC(CC(C4)C2)C3)cs1,46.9% (inactive)
24,COc1ccc(CNCc2ccc(F)cc2)c(OC)c1,-19.8% (inactive)
